Most compounds without a hit are left out; they make up all but 2% or so of the library.
VLA-4 inh = inhibition in a human VLA-4 binding assay; VLA-4 expressing cells, ligand binding flow cytometry; inhibition, % (about 7 µM as worked out from the volumes in the protocol); hit rate 0.2% among 330,000; in the data active = inhibition above about 50%
ABCB6 inh 2 = inhibitors of human ABC transporter ABCB6 | K562-ABCB6 porphyrin accumulation, flow cytometry, 1 h; stronger effect = lower value | fluorescence ratio to DMSO, % at 10 µM | Q9NP58 | hit rate 0.19% among 360,000;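 active = fluorescence ratio to DMSO below 75%, the collection mean minus 3 SD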;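 note: signal is porphyrin accumulated inside mitochondria; 100% equals median channel fluorescence of DMSO control wells; lower ratio means ABCB6 inhibition with less porphyrin fluorescence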
Target sequence (Q9NP58 whole entry, looked up): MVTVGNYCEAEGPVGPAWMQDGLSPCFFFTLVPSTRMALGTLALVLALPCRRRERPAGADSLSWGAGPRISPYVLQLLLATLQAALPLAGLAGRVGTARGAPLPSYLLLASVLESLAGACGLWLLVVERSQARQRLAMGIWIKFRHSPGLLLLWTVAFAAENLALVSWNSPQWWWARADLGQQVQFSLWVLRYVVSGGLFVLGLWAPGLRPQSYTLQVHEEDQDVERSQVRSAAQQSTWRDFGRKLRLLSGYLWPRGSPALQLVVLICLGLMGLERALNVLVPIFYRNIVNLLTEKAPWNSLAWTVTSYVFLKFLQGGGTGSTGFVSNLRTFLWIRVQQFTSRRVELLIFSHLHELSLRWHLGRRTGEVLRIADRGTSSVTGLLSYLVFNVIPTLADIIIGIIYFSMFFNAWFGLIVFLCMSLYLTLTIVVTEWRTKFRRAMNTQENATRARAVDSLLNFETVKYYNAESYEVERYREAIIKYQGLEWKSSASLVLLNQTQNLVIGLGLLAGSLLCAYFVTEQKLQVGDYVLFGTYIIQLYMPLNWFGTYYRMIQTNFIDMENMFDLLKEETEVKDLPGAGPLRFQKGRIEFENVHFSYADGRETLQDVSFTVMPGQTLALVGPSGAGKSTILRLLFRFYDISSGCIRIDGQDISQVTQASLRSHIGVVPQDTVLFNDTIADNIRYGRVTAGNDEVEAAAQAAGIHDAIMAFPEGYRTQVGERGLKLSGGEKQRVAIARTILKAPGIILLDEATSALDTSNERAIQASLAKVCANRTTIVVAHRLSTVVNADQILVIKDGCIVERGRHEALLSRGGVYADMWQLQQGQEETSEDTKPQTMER
PG9 Ab binder = binds the HIV-1 gp120 antibody PG9; TR-FRET gp120-PG9 antibody binding; inhibition, % at 6.7 µM; hit rate 0.43% among 360,000; AID 624416; in the data active = inhibition above about 8.5%
Rev-erbA mod = modulators of human Rev-erb alpha DNA binding; P20393; Rev-erbα–FITC-DNA binding, fluorescence polarization, 90 min; activity, % at 10 µM; hit rate 0.79% among 370,000;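 active = activity above about 14%, limit read from the data; passing the limit was not always enough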;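 note: 0% = DMSO wells with 35 nM protein and 100% = DMSO wells with 750 nM protein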
Granule exo inh = blocks lytic granule exocytosis; TALL-104 LAMP-1 surface exposure, flow cytometry; cells stimulated with thapsigargin and PMA; inhibition, % at 10 µM; hit rate 0.66% among 360,000; AID 651702;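 active = inhibition above about 55%, limit read from the data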
Rev-erbA confirm = confirmation of modulators of human Rev-erb alpha DNA binding. Rev-erb alpha FITC-DNA binding, fluorescence polarization, 90 min. shares compounds with Rev-erbA mod. hit rate 61% among 3,000. activation, % at 25 µM;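 active = activation at or above a set limit, or at least 3 SD above the negative control mean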;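 note: 0% = 35 nM protein with DMSO and 100% = 750 nM protein high control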
RORg counter = affects RORgamma DNA binding in a Rev-erb alpha counter-screen | shares compounds with Rev-erbA mod | IC50, µM | hit rate 8% among 910 | purified RORgamma protein-FITC-DNA binding, fluorescence polarization;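 active = Compounds whose fitted half-maximal concentration for disrupting protein-DNA binding is below 10 micromolar; the record names Rev-erb in its text, so the target is in doubt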
* hit, by the source's call.

How did CN[C@@H]1C(OC2[C@H](O[C@H]3[C@H](O)[C@@H](O)[C@H](N=C(N)N)[C@@H](O)[C@@H]3N=C(N)N)O[C@H](C)[C@]2(O)CO)O[C@@H](CO)C(O)C1O (some centres not stated) do in these assays?
Rev-erbA mod: -2

How did CCCCCCCCN1C(=O)[C@@H](CC(=O)N2CCCCC2)C[C@@]2(C(=O)OC)C1=C[C@H](COCc1ccccc1)O[C@@H]2C do in these assays?
Rev-erbA mod: 1

Results for O=C(C1CCN(c2cncnc2)CC1)N1CCOCC1 ?
Rev-erbA mod: -11

How did COc1ccc2c(c1)c1nc3ccccc3nc1n2Cc1ccc(OC(C)C)c(OC)c1 do in these assays?
VLA-4 inh: -7; ABCB6 inh 2: 161; PG9 Ab binder: 0; Rev-erbA mod: 3; Granule exo inh: -2

How did O=C1c2cccc3c(N4CCCCC4)ccc(c23)C(=O)N1c1ccccc1O do in these assays?
VLA-4 inh: -205; ABCB6 inh 2: 233; PG9 Ab binder: 1; Rev-erbA mod: 27*; Granule exo inh: -4; Rev-erbA confirm: 33*; RORg counter: >40

How did Cc1ccc2c(n1)sc1c(-c3ccccc3)c(C#N)c(N)nc12 do in these assays?
VLA-4 inh: -8; ABCB6 inh 2: 98; PG9 Ab binder: 1; Rev-erbA mod: 49*; Granule exo inh: 0; Rev-erbA confirm: 38*; RORg counter: >40

Results for Cc1cc(C)c(S(=O)(=O)/N=C2\C=C(Nc3ccc(C(=O)O)cc3)C(=O)c3ccccc32)c(C)c1 ?
VLA-4 inh: -2; ABCB6 inh 2: 102; PG9 Ab binder: -12; Rev-erbA mod: 3; Granule exo inh: 8

What do the screens show for `CS(=O)(=O)N(CC(=O)Nc1cc(Cl)ccc1Cl)c1ccccc1Cl`?
VLA-4 inh: -2; ABCB6 inh 2: 99; PG9 Ab binder: 3; Rev-erbA mod: 7; Granule exo inh: 8

Results for COc1ccc(/C=C/C(=O)NCc2cccnc2)cc1 ?
VLA-4 inh: 21; ABCB6 inh 2: 96; PG9 Ab binder: -4; Rev-erbA mod: -1; Granule exo inh: -2

Results for Cc1oc2c(c1C(=O)O)C(=O)c1ccccc1C2=O ?
VLA-4 inh: 29; ABCB6 inh 2: 99; PG9 Ab binder: 0; Rev-erbA mod: 2; Granule exo inh: -2

What do the screens show for `COc1ccc(S[C@]2(C(=O)N3CCOCC3)CC(=O)N(c3ccc(C#N)cc3)[C@@H]2c2ccc(OC)cc2)cc1`?
Rev-erbA mod: -5

What do the screens show for `COC(=O)c1c(-c2cccc(C)c2)csc1NC(=O)C1CCCO1` (configuration not stated)?
VLA-4 inh: -10; ABCB6 inh 2: 91; PG9 Ab binder: 1; Rev-erbA mod: 24*; Granule exo inh: 0; Rev-erbA confirm: 27*

How did CC(C)CCN1C(=O)c2cccc3c(N)ccc(c23)C1=O do in these assays?
VLA-4 inh: inactive; ABCB6 inh 2: 137; PG9 Ab binder: 1; Rev-erbA mod: 139*; Granule exo inh: -9; Rev-erbA confirm: 132*; RORg counter: inactive

Results for CCCNC(=O)C[C@H]1CC[C@H]2[C@@H](COc3ccc(NC(=O)Nc4ccc(C#N)cc4)cc3C(=O)N2C)O1 ?
Rev-erbA mod: 36*; Rev-erbA confirm: 19*

How did COc1ccc(C(=O)c2c[nH]c(C(=O)NCc3cccs3)c2)cc1 do in these assays?
VLA-4 inh: 2; ABCB6 inh 2: 96; PG9 Ab binder: 0; Rev-erbA mod: 43*; Granule exo inh: -2; Rev-erbA confirm: 63*; RORg counter: >40

What do the screens show for `CCOC(=O)N1CCN(C(=O)C[C@H]2C(=O)N(CCCOC)C3=CCCCC[C@]32C(=O)OC)CC1`?
Rev-erbA mod: -3

How did COC(=O)c1cc(C2(c3c[nH]c4ccccc34)CCN(C(=O)OC(C)(C)C)CC2)n2ccccc12 do in these assays?
Rev-erbA mod: 0

How did CCc1nc2ccc(C(=O)Nc3cc(-c4ccccc4)ccc3OC)cn2c1N(CC)Cc1cccc(Br)c1 do in these assays?
ABCB6 inh 2: 89; PG9 Ab binder: -2; Rev-erbA mod: -3; Granule exo inh: 14

Results for COc1ccc2nc(-c3ccccc3)cc(C(=O)OCC(=O)NC3CC3)c2c1 ?
ABCB6 inh 2: 98; PG9 Ab binder: 0; Rev-erbA mod: 18*; Granule exo inh: 13; Rev-erbA confirm: 2

What do the screens show for `COC(=O)c1cc(-c2cc3ccccc3s2)c(=O)n2c1CCC2`?
Rev-erbA mod: 58*; Rev-erbA confirm: 40*; RORg counter: >40

How did COc1ccc(NC(=O)C2C(c3ccccc3)C2(Cl)Cl)cc1 (configuration not stated) do in these assays?
VLA-4 inh: -8; ABCB6 inh 2: 95; PG9 Ab binder: 0; Rev-erbA mod: -7; Granule exo inh: 8

What do the screens show for `Cc1ccc(NC(=O)CSCC(=O)N(C)CCOc2ccc(Cl)cc2)cc1`?
ABCB6 inh 2: 90; PG9 Ab binder: 0; Rev-erbA mod: 1; Granule exo inh: 0

How did O=c1ccc2c(-c3ccccc3)c3ccc(O)cc3oc-2c1 do in these assays?
VLA-4 inh: inactive; ABCB6 inh 2: 279; PG9 Ab binder: -3; Rev-erbA mod: 102*; Granule exo inh: -7; Rev-erbA confirm: 99*; RORg counter: >40

How did CC(=O)c1ccc(N2CCN(S(=O)(=O)c3ccc4c(c3)CC(C)N4C(=O)C3CC3)CC2)cc1 (configuration not stated) do in these assays?
VLA-4 inh: 7; ABCB6 inh 2: 95; PG9 Ab binder: 1; Rev-erbA mod: 31*; Granule exo inh: 14; Rev-erbA confirm: 24*

Results for CCCOc1ccccc1/C=C(\C#N)C(=O)Nc1cccc(C)n1 ?
VLA-4 inh: 6; ABCB6 inh 2: 113; PG9 Ab binder: 0; Rev-erbA mod: -5; Granule exo inh: 2

How did NS(=O)(=O)c1ccc(N2N=C(c3ccccc3)CC2c2ccccc2Br)cc1 (configuration not stated) do in these assays?
ABCB6 inh 2: 96; PG9 Ab binder: 2; Rev-erbA mod: -8; Granule exo inh: -1

What do the screens show for `CCSc1nc2ccc(C)cc2cc1C#N`?
VLA-4 inh: 4; ABCB6 inh 2: 99; PG9 Ab binder: -1; Rev-erbA mod: 30*; Granule exo inh: -22; Rev-erbA confirm: 12

How did CC1(C)Cc2c(sc3nc(-c4cc5ccccc5o4)n(N)c(=O)c23)CO1 do in these assays?
VLA-4 inh: 2; ABCB6 inh 2: 96; PG9 Ab binder: 0; Rev-erbA mod: 48*; Granule exo inh: 3; Rev-erbA confirm: 26*

How did Fc1ccc(-[n+]2nc(Nc3ccccc3)sc2-c2ccc(OCc3ccccc3)cc2)cc1 do in these assays?
VLA-4 inh: -19; ABCB6 inh 2: 104; PG9 Ab binder: -1; Rev-erbA mod: 156*; Granule exo inh: -5; Rev-erbA confirm: 11

How did CCc1cc2c(=O)c(-c3cnn(-c4ccccc4)c3)c(C)oc2cc1OCC(=O)Nc1ccc(F)c(F)c1 do in these assays?
VLA-4 inh: 29; ABCB6 inh 2: 100; PG9 Ab binder: -1; Rev-erbA mod: 31*; Granule exo inh: 1; Rev-erbA confirm: 13

What do the screens show for `O=C1c2ccccc2CC1Sc1nnc(-c2ccncc2)o1` (configuration not stated)?
VLA-4 inh: 5; ABCB6 inh 2: 107; PG9 Ab binder: -3; Rev-erbA mod: 2; Granule exo inh: 1

What do the screens show for `C=CCNc1nc(NCc2ccc(NC(C)=O)cc2)c2sc(-c3ccccc3)cc2n1`?
ABCB6 inh 2: 102; PG9 Ab binder: -1; Rev-erbA mod: 65*; Granule exo inh: 33; Rev-erbA confirm: 76*; RORg counter: >40

Bioassay records from PubChem.
